# Measured values reported in the supplement of paper PMC10681739.
# Target: T1, ETS1 (UniProt P14921)
# T1 sequence: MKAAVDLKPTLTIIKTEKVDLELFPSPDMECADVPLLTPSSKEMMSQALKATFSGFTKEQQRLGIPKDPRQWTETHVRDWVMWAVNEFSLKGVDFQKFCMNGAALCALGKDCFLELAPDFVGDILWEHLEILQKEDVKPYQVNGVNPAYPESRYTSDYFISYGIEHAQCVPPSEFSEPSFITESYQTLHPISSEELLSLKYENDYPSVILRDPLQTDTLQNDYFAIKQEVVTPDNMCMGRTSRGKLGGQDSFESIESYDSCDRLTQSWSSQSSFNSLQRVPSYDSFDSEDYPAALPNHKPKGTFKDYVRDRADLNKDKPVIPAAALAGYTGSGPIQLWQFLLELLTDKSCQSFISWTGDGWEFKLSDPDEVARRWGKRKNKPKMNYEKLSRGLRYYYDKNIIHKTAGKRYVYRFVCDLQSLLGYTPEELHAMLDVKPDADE
# Test: ETS1 binding intensity (PBM fluorescence), ETS1 alone (arbitrary fluorescence units); higher = stronger binding
# Conditions: ETS1 concentration 1 nM; RUNX1 concentration 0 nM
row,Sequence,ETS1 binding intensity
1,GCACGTGTTTCCTGGGGCTGCACCACAGCACCACAC,444
2,GAGAGCTGAGCGGAAGCTCAGCTGTGGGGCTGGTTG,1740
3,ATTAAAGACTTCCGTGCAAGACCACAGCTGCCTGAC,555
4,GTGTTGGGTGGCTTCCTGCGGCGTTTCCACTCTCGC,605
5,AGGAGTGACGAGGCGGACGTGCGGGGGCGGGGGTGT,461
6,CTGTCAGGATGTTGGCTTGTGAGCCCACAATCCTCT,413
7,AGCCGGAGGCGGAAGGAGCAGCGCTACCGCAGCGTC,639
8,TACCACCTCAGGATGTCTGAACCACATGCAAGCAGG,439
9,GGATGGCGGAAGAGGCGGCTGAGGCCGCAGGACGTG,4630
10,CATTCCCGAGAGACTTCCGCGCCGCAGTTTCCCTGC,523
11,TGAATCATCCTGAGTTACCCGTTCTGTAACCGCCCC,490
12,ACTCCGCCCCTTCCGCCTGGCGGTTCCACTTCTCGG,480
13,CATCTACTGAGGAAGTGTAAGCCACAATAAGAAGCC,641
14,ACAGGAAACTAAAATAAGAACAGAAAACCAAGACAG,865
15,TGCCCAGTACTTCCTCTTGTGGGGGAGCACAACTTG,569
16,TGAGGCTCAGAGGAAGTGACTGGCCCGCAGGGTCAC,1050
17,GGTTTTGGTAGGAAGGAAAGTGGTTTTCATAGGAAG,588
18,CTATATCACATCCTTTCTCTGACCGCGCTGACTTCG,452
19,CAAAGCAACCCAAGGGGATGTGGTCACTGGGGTGAG,413
20,CTGCTTCGGCCCGGCTTCCGCCCACAGTCAACTGCC,825

row,Sequence,ETS1 binding intensity
1,ACGGACAGAATTTCCTCCCCCGTCACCACAGCGACC,686
2,GCAGTCGCTAAGGGCGGAAACCACTGTTTGGGAGCT,2110
3,TAGGTTAGAATAAGAGGAAACCTCAAACCAGAACCC,579
4,AGGGCGCCGCTTCCGGGAGCCCGCAAGCGGCCTCCG,606
5,GCATGTTCAAAAGGATGTGGGTGCTTACCTAGTGCC,956
6,ACGCTGGAATCGCGGAAACCGCCGGTGCACGTTGGA,531
7,CGAGCTATTTACTTCCTGCGGGTGCACAGGCTGTGA,654
8,GCGCACACATGCTTCCTGTGGTGACTGGGCGCTTCA,527
9,AGTTGCTAAGGAAATGACTGCCCGCAGCGCCTGGCC,423
10,CCCGCTTCCGCGTTTTACTCGGTGCCCGCAGCGCCG,445
11,ACTTACTTCCCGACGTCACAGCCTCCGACACCACAG,471
12,GCCACACCCCCTTCCTGTTGTGTGTGGGGATTCATG,744
13,AAGGACCGACCCGTTTTCCGCCCGCAGCGGAGCTTG,439
14,TCAGGAAGTGGTGTGACCAGCATGTGAACCGCGGCA,681
15,GGGCAGGTGCGGATGCCGAGGAGAGTGGTCACCTCG,449
16,TGTCCGGGCAGGAAGGGGTGCTCTGTGGGCTTGGAG,948
17,CCAGAAAGCTCCTCCTTCCGCCACAACACGATCACT,538
18,AAAAAATGGAGGAAGTTACCTCCAGTGGTTTTGTGA,751
19,AGAACAGGATGTTCTGAGTACAGCATGAACCTCAAA,1280
20,TAGTCCGCTACAGGAAGGTGGTCATCCTCGGATACC,1110

# Target: T1, ETS1
# Test: ETS1 binding intensity (PBM fluorescence) in presence of RUNX1, normalised to ETS1-only experiment (arbitrary fluorescence units); higher = stronger binding
# Conditions: ETS1 concentration 1 nM; RUNX1 concentration 25 nM
row,Sequence,ETS1 binding intensity
1,GCACGTGTTTCCTGGGGCTGCACCACAGCACCACAC,497
2,GAGAGCTGAGCGGAAGCTCAGCTGTGGGGCTGGTTG,1990
3,ATTAAAGACTTCCGTGCAAGACCACAGCTGCCTGAC,513
4,GTGTTGGGTGGCTTCCTGCGGCGTTTCCACTCTCGC,504
5,AGGAGTGACGAGGCGGACGTGCGGGGGCGGGGGTGT,458
6,CTGTCAGGATGTTGGCTTGTGAGCCCACAATCCTCT,451
7,AGCCGGAGGCGGAAGGAGCAGCGCTACCGCAGCGTC,1130
8,TACCACCTCAGGATGTCTGAACCACATGCAAGCAGG,571
9,GGATGGCGGAAGAGGCGGCTGAGGCCGCAGGACGTG,4800
10,CATTCCCGAGAGACTTCCGCGCCGCAGTTTCCCTGC,380
11,TGAATCATCCTGAGTTACCCGTTCTGTAACCGCCCC,517
12,ACTCCGCCCCTTCCGCCTGGCGGTTCCACTTCTCGG,456
13,CATCTACTGAGGAAGTGTAAGCCACAATAAGAAGCC,869
14,ACAGGAAACTAAAATAAGAACAGAAAACCAAGACAG,852
15,TGCCCAGTACTTCCTCTTGTGGGGGAGCACAACTTG,424
16,TGAGGCTCAGAGGAAGTGACTGGCCCGCAGGGTCAC,1550
17,GGTTTTGGTAGGAAGGAAAGTGGTTTTCATAGGAAG,598
18,CTATATCACATCCTTTCTCTGACCGCGCTGACTTCG,481
19,CAAAGCAACCCAAGGGGATGTGGTCACTGGGGTGAG,1800
20,CTGCTTCGGCCCGGCTTCCGCCCACAGTCAACTGCC,694

row,Sequence,ETS1 binding intensity
1,ACGGACAGAATTTCCTCCCCCGTCACCACAGCGACC,728
2,GCAGTCGCTAAGGGCGGAAACCACTGTTTGGGAGCT,3180
3,TAGGTTAGAATAAGAGGAAACCTCAAACCAGAACCC,991
4,AGGGCGCCGCTTCCGGGAGCCCGCAAGCGGCCTCCG,715
5,GCATGTTCAAAAGGATGTGGGTGCTTACCTAGTGCC,1230
6,ACGCTGGAATCGCGGAAACCGCCGGTGCACGTTGGA,627
7,CGAGCTATTTACTTCCTGCGGGTGCACAGGCTGTGA,475
8,GCGCACACATGCTTCCTGTGGTGACTGGGCGCTTCA,512
9,AGTTGCTAAGGAAATGACTGCCCGCAGCGCCTGGCC,929
10,CCCGCTTCCGCGTTTTACTCGGTGCCCGCAGCGCCG,389
11,ACTTACTTCCCGACGTCACAGCCTCCGACACCACAG,423
12,GCCACACCCCCTTCCTGTTGTGTGTGGGGATTCATG,696
13,AAGGACCGACCCGTTTTCCGCCCGCAGCGGAGCTTG,457
14,TCAGGAAGTGGTGTGACCAGCATGTGAACCGCGGCA,1110
15,GGGCAGGTGCGGATGCCGAGGAGAGTGGTCACCTCG,435
16,TGTCCGGGCAGGAAGGGGTGCTCTGTGGGCTTGGAG,1050
17,CCAGAAAGCTCCTCCTTCCGCCACAACACGATCACT,451
18,AAAAAATGGAGGAAGTTACCTCCAGTGGTTTTGTGA,1310
19,AGAACAGGATGTTCTGAGTACAGCATGAACCTCAAA,1210
20,TAGTCCGCTACAGGAAGGTGGTCATCCTCGGATACC,1170
